In PubChem BioAssay one finds viability and inhibition data, which are given here for 40 compounds.

The source made the active and inactive calls. Cut-off read from the data, not from the text of the source: active = inhibition above about 31%; inactive = the rest.

The nature of the first test: reversal of MRP1-mediated doxorubicin resistance, pilot screen, H69AR cells, doxorubicin co-treatment (AID 601). The following applies: H69AR cells, CellTiter-Glo, 72 h; compound alone cytotoxicity; at 10 µM. Background: In ATP-based viability assays light output follows the ATP content of the culture.
`CCOC(=O)C1CCN(C(=O)CN(c2ccc(Cl)c(C(F)(F)F)c2)S(C)(=O)=O)CC1`: the viability (usually a read-out of living cells in per cent, often relative to untreated cells) was found to be 92.1%.
Same read-out and setting: to `CCOc1ccccc1C(=O)Nc1cc(=O)n(C)c(=O)n1C` belongs 88.1%; to `Cc1ccc(-c2cc3nc4c(c(=O)n3[nH]2)CCCC4)cc1`, 91.9%; to `CCOC(=O)C(C)Sc1nnc(Cc2cc(=O)[nH]c(=O)[nH]2)n1-c1ccc(Cl)cc1` (stereo not given), 103%.
Still for that read-out and setting: the result for `c1nc(NCC2CCCO2)c2[nH]cnc2n1` (stereo not given) reads 91.1%; that for `O=C(Nc1ccc(Cl)cn1)c1cccnc1`, 70.1%; that for `O=C1c2ccccc2C(=O)N1C/C=C/CN1C(=O)c2ccccc2C1=O`, 82.8%.
On to `O=c1oc2c3c4c(cc2cc1-c1nc2ccccc2[nH]1)CCCN4CCC3`, for which the viability was 83.3%.
Still for that read-out and setting: to `CCCCC(=O)NCCc1cc2c(C)ccc(C)c2[nH]c1=O` belongs 85.1%; to `O=C(NCc1ccc(F)cc1)c1cc2ccccn2n1`, 98.2%.
The same measure, in the same setting: to `COc1cccc(C2C3=C(N=C4SCC(=O)N42)c2ccccc2CC3)c1OC` (stereo not given) belongs 98.2%; to `CCOC(=O)N1CCC(c2cc(=O)n3[nH]c(C)c(-c4ccc(F)cc4)c3n2)CC1`, 21.3%.
Regarding `C=CCn1c(=O)n(CCOC)c(=O)c2sc3ccccc3c21`, the viability was 86.8%.
Same read-out and setting: the result for `Cc1ccc2cc(CCNC(=O)C(C)C)c(=O)[nH]c2c1C` reads 99%.
Still for that read-out and setting: the result for `COc1ccc(S(=O)(=O)N2CCCC2C(=O)Nc2ccc(O)cc2)cc1` (stereo not given) reads 98.4%.
Same read-out and setting: the result for `Cc1cccc(-n2ncc3c(NCc4cccnc4)ncnc32)c1` reads 88%; that for `COc1cccc(NC(=O)C2CCCN(S(=O)(=O)c3cccc4cccnc34)C2)c1` (stereo not given), 82.7%; that for `CCc1nnc(NC(=O)COC(=O)CN2C(=O)c3ccccc3C2=O)s1`, 109%.
For the compound `O=C(C1CCN(c2nnc(-n3cccc3)s2)CC1)N1CCc2ccccc2C1`, the viability was found to be 77.9%.
Still for that read-out and setting: to `Cc1c(C(=O)NC2CC2)oc2ccc(S(=O)(=O)N3CCCCCC3)cc12` belongs 83%; to `Cc1sc2nc(SCC(=O)NCCO)n(C)c(=O)c2c1C`, 88%.
Same read-out and setting: the result for `S=c1[nH]nc(-c2ccccc2)n1C1C=CCCC1` (stereo not given) reads 85%.
`c1ccc(N2CCN(Cc3cn4cccnc4n3)CC2)cc1`: the viability is 97.6%.
On the same count and under the same terms, to `CCCCc1ccc(NC(=O)C2CCCO2)cc1` (stereo not given) belongs 103%.
On the same count and under the same terms, to `Cc1[nH]c2ccccc2c(=O)c1CN1CCCCC1` belongs 90.5%; to `Cc1ccccc1-n1c(Cn2c(=O)sc3ccccc32)nnc1SCC(=O)N1CCCC1`, 93.7%.
Still for that read-out and setting: the result for `COc1ccccc1-n1c(=O)[nH]c2c(C(N)=O)nc(CC(C)C)nc21` reads 80.4%; that for `Cc1ccccc1-c1nc(CN2CCC(C(=O)N3CCC(C(N)=O)CC3)CC2)c(C)o1`, 89.5%; that for `CCCCN(CC)CCCNC(=O)c1cc2c(=O)n(C)c3ccccc3c2n1C`, 70.1%.
On to `Cc1nn(-c2ccc(F)cc2)c2c1cc(C#N)c1nc3ccccc3n12`, for which the viability was 86.3%.
Regarding `CCCn1c(OC)nc2c1c(=O)n(C)c(=O)n2C`, the viability was 94.4%.
On the same count and under the same terms, to `CCOC(=O)Cc1ccc(NS(=O)(=O)c2ccc(SC)cc2)cc1` belongs 86.7%; to `CC(C)Sc1nc2c(c(=O)n1-c1ccc(F)cc1)SCC2`, 88.5%.
Still for that read-out and setting: the result for `COc1cccc(C2CC(c3c(Cl)cccc3Cl)n3nc(N)nc3N2)c1` (stereo not given) reads 83.6%; that for `Cc1cccc(OCCNC(=O)c2ncn[nH]2)c1`, 91.9%; that for `COc1ccc(S(=O)(=O)N2CCN(c3ccc(C)cc3C)CC2)cc1OC`, 97.2%.
On to `CS(=O)(=O)NCCSCc1c(F)cccc1Cl`, for which the viability was determined as 102%.
Same read-out and setting: to `CC(C)CCNC(=O)Cn1c(NCCC(C)C)nc2c1c(=O)n(C)c(=O)n2C` belongs 93.7%; to `CCOC(=O)N1CCC(NC(=O)C2CCCN(C(=O)c3cc4sccc4n3C)C2)CC1` (stereo not given), 94.8%; to `CCOC(=O)N1CCC(NC(=O)c2cc(C(=O)NC3CCCC3)ccc2CO)CC1`, 92.8%.

Another test in a line: 384-well plate pilot, post-Golgi transport modulator project, inhibition of yeast transport mutant growth (AID 636). The following applies: absorbance 615 nm, about 18 h, stronger effect = higher value.
With `CCOC(=O)C1CCN(C(=O)CN(c2ccc(Cl)c(C(F)(F)F)c2)S(C)(=O)=O)CC1`, the inhibition (commonly the drop in the measured response relative to a control, in per cent) is -0.65% (inactive).
Take `CCOc1ccccc1C(=O)Nc1cc(=O)n(C)c(=O)n1C`: the inhibition was -5.47% (inactive).
On the same count and under the same terms, the result for `Cc1ccc(-c2cc3nc4c(c(=O)n3[nH]2)CCCC4)cc1` reads -0.26% (inactive); that for `CCOC(=O)C(C)Sc1nnc(Cc2cc(=O)[nH]c(=O)[nH]2)n1-c1ccc(Cl)cc1` (stereo not given), 1.54% (inactive).
Still for that read-out and setting: the result for `c1nc(NCC2CCCO2)c2[nH]cnc2n1` (stereo not given) reads -1.84% (inactive); that for `O=C(Nc1ccc(Cl)cn1)c1cccnc1`, -0.52% (inactive).
Same read-out and setting: to `O=C1c2ccccc2C(=O)N1C/C=C/CN1C(=O)c2ccccc2C1=O` belongs -3.46% (inactive); to `O=c1oc2c3c4c(cc2cc1-c1nc2ccccc2[nH]1)CCCN4CCC3`, -1.95% (inactive).
Turning to `CCCCC(=O)NCCc1cc2c(C)ccc(C)c2[nH]c1=O`, the inhibition was -5.07% (inactive).
Take `O=C(NCc1ccc(F)cc1)c1cc2ccccn2n1`: the inhibition was -2.95% (inactive).
On to `COc1cccc(C2C3=C(N=C4SCC(=O)N42)c2ccccc2CC3)c1OC` (stereo not given), for which the inhibition is -1.69% (inactive).
Consider `CCOC(=O)N1CCC(c2cc(=O)n3[nH]c(C)c(-c4ccc(F)cc4)c3n2)CC1`, for which the inhibition was 0.38% (inactive).
Still for that read-out and setting: to `C=CCn1c(=O)n(CCOC)c(=O)c2sc3ccccc3c21` belongs -0.53% (inactive); to `Cc1ccc2cc(CCNC(=O)C(C)C)c(=O)[nH]c2c1C`, -4.8% (inactive); to `COc1ccc(S(=O)(=O)N2CCCC2C(=O)Nc2ccc(O)cc2)cc1` (stereo not given), 0.13% (inactive).
On the same count and under the same terms, the result for `Cc1cccc(-n2ncc3c(NCc4cccnc4)ncnc32)c1` reads -4.8% (inactive); that for `COc1cccc(NC(=O)C2CCCN(S(=O)(=O)c3cccc4cccnc34)C2)c1` (stereo not given), -5.73% (inactive).
The same measure, in the same setting: to `CCc1nnc(NC(=O)COC(=O)CN2C(=O)c3ccccc3C2=O)s1` belongs -9.32% (inactive).
On to `O=C(C1CCN(c2nnc(-n3cccc3)s2)CC1)N1CCc2ccccc2C1`, for which the inhibition is -0.26% (inactive).
Regarding `Cc1c(C(=O)NC2CC2)oc2ccc(S(=O)(=O)N3CCCCCC3)cc12`, the inhibition is -0.81% (inactive).
Turning to `Cc1sc2nc(SCC(=O)NCCO)n(C)c(=O)c2c1C`, the inhibition is 0.77% (inactive).
On the same count and under the same terms, to `S=c1[nH]nc(-c2ccccc2)n1C1C=CCCC1` (stereo not given) belongs 1.56% (inactive); to `c1ccc(N2CCN(Cc3cn4cccnc4n3)CC2)cc1`, -2% (inactive).
On the same count and under the same terms, the result for `CCCCc1ccc(NC(=O)C2CCCO2)cc1` (stereo not given) reads -4.87% (inactive); that for `Cc1[nH]c2ccccc2c(=O)c1CN1CCCCC1`, -4.29% (inactive); that for `Cc1ccccc1-n1c(Cn2c(=O)sc3ccccc32)nnc1SCC(=O)N1CCCC1`, -4% (inactive).
In the case of `COc1ccccc1-n1c(=O)[nH]c2c(C(N)=O)nc(CC(C)C)nc21`, the inhibition was -2.93% (inactive).
On the same count and under the same terms, to `Cc1ccccc1-c1nc(CN2CCC(C(=O)N3CCC(C(N)=O)CC3)CC2)c(C)o1` belongs -5.73% (inactive); to `CCCCN(CC)CCCNC(=O)c1cc2c(=O)n(C)c3ccccc3c2n1C`, -2.05% (inactive).
On the same count and under the same terms, the result for `Cc1nn(-c2ccc(F)cc2)c2c1cc(C#N)c1nc3ccccc3n12` reads -2.89% (inactive); that for `CCCn1c(OC)nc2c1c(=O)n(C)c(=O)n2C`, -2.53% (inactive); that for `CCOC(=O)Cc1ccc(NS(=O)(=O)c2ccc(SC)cc2)cc1`, -5.54% (inactive).
Still for that read-out and setting: the result for `CC(C)Sc1nc2c(c(=O)n1-c1ccc(F)cc1)SCC2` reads -4.27% (inactive); that for `COc1cccc(C2CC(c3c(Cl)cccc3Cl)n3nc(N)nc3N2)c1` (stereo not given), -4.53% (inactive).
As for `Cc1cccc(OCCNC(=O)c2ncn[nH]2)c1`, the inhibition was 0% (inactive).
The same measure, in the same setting: to `COc1ccc(S(=O)(=O)N2CCN(c3ccc(C)cc3C)CC2)cc1OC` belongs -5.87% (inactive).
The same measure, in the same setting: the result for `CS(=O)(=O)NCCSCc1c(F)cccc1Cl` reads 0.4% (inactive); that for `CC(C)CCNC(=O)Cn1c(NCCC(C)C)nc2c1c(=O)n(C)c(=O)n2C`, 1.73% (inactive).
As to `CCOC(=O)N1CCC(NC(=O)C2CCCN(C(=O)c3cc4sccc4n3C)C2)CC1` (stereo not given), the inhibition is -2.4% (inactive).
Turning to `CCOC(=O)N1CCC(NC(=O)c2cc(C(=O)NC3CCCC3)ccc2CO)CC1`, the inhibition was -6.8% (inactive).
